Source: PubChem (several laboratories)
Cav32 inh – human Cav3.2 channel inhibition, primary screen; hit rate 4% among 100,000; Cav3.2-expressing cells, Fluo-4 calcium fluorescence FDSS; stronger effect = lower value; O95180; B-score at 10 µM;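 active = single-dose well whose peak fluorescence ratio is a statistical outlier from its plate by either plate-standardised score or position-corrected B-score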
CYP2C19 inhib – inhibitors of human CYP2C19; hit rate 21% among 96,000; P33261; CYP2C19 Supersomes, luciferin-H EGE luminescence, 30 min; AID 778; inhibition, % at 5 µM;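 active = CYP2C19 inhibition above a set limit at 5 µM in the primary screen, cut at about 50% in these data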;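 note: plate controls were negative control wells for no effect and 2.5 mM tranylcypromine positive control for full effect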
PTK2B oligo ant – Pyk2 (human) oligomerization antagonism; Q14289; Q293 cells, Pyk2 FERM NanoBiT luminescence; stronger effect = lower value; z-score (the deposit names both 25 µM and 10 µM); hit rate 0.83% among 99,000;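 active = Z-score of -3 or lower, scaled per plate to the spread of control and sample wells; inactive = z-score above -3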;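 note: negative z-score means lost luminescence so less FERM oligomerization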
Target sequence (Q14289 whole entry, looked up): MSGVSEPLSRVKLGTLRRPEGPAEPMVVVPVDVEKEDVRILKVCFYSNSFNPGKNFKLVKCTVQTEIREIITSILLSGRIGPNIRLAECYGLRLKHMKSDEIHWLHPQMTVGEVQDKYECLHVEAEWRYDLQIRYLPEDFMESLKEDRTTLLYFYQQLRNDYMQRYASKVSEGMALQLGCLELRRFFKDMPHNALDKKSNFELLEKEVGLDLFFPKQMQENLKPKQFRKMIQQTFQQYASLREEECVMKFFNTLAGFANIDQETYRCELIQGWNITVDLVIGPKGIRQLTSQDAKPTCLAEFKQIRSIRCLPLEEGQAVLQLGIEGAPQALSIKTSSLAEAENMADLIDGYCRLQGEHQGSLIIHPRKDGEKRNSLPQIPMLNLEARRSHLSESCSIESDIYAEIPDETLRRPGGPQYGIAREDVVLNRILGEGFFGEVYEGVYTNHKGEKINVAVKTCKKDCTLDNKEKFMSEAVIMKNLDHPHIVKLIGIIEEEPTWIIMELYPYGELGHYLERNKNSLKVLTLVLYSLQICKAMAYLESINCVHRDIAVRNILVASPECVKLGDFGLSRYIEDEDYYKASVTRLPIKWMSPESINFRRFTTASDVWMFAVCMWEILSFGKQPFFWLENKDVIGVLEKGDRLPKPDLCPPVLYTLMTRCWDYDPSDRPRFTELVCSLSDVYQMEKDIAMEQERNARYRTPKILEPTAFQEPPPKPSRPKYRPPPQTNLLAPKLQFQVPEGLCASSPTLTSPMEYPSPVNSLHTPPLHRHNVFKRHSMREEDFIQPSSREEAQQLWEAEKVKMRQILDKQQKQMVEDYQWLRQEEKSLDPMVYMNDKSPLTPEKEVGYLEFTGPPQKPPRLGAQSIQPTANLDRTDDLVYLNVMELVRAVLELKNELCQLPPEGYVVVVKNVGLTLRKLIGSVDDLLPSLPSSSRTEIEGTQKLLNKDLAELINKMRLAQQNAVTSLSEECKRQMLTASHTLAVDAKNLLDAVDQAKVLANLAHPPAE
CYP2C9 inhib – blocks human cytochrome P450 2C9; CYP2C9 Supersomes, luciferin-H conversion, luminescence; inhibition, % at 5 µM; hit rate 20% among 96,000; AID 777;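 active = blocking of liver enzyme CYP2C9 beyond about 50% at 5 µM, limit read from the data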
CYP2C9 activ – CYP2C9 (human) activation; P11712; recombinant CYP2C9, luciferin-H conversion, luminescence; stronger effect = higher value; factor 1 = untreated enzyme, 0 = blocked; activation factor at 5 µM; hit rate 1.4% among 96,000; AID 1024;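 active = activation factor of 2 or more for CYP2C9 at a 5 µM dose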;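 note: 0 = sulfaphenazole-blocked wells and 1 = vehicle-only wells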
CYP2C19 activ – cytochrome P450 2C19 (human) activation. AID 1025. 96,000 tested, under 10 active. recombinant CYP2C19, luciferin-H EGE luminescence; stronger effect = higher value; 0 = fully inhibited enzyme, 1 = untreated enzyme. activation factor at 5 µM;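 active = activation factor of at least 2 at 5 µM in the primary screen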;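 note: 0 = wells with 2.5 mM tranylcypromine and 1 = vehicle-only wells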
* = called active by the depositor; · = not tested or not shown. Only some compounds are listed: those with a hit (about 27% of all), similar ones and a draw of the others.

SMILES	Cav32 inh	CYP2C19 inhib	PTK2B oligo ant	CYP2C9 inhib	CYP2C9 activ	CYP2C19 activ
COC(=O)c1cc2c(C)nn(-c3ccccc3)c2s1	0.61	52*	-0.79	10	0.9	0.5
COc1ccc(OC)c(CN2CCN(c3ccccc3OC)CC2)c1	·	78*	-0.8	36	0.6	0.2
Cc1cc(C)n(C(=O)CCCCCCCC(=O)n2nc(C)cc2C)n1	-1.1	·	1	·	·	·
CCNC(=O)N1C(=O)C2(OCCO2)c2ccccc21	-0.49	3	0.21	2	1	1
CC1(C)NC(C)(C)C(O)(C(N)=O)C1=O (configuration not stated)	0.63	-4	0.23	-22	1.2	1
CCOC(=O)c1cc(NC(=O)N(CC)CC)c(C)nc1C	1.5	-1	0.82	11	0.9	1
COc1cccc(-c2nnc3sc(C4CCCCC4)nn23)c1	-1.7	84*	-2.1	78*	0.2	0.2
O=C(COC(=O)c1n[nH]c2ccccc12)Nc1ccc(S(=O)(=O)N2CCCC2)cc1	0.29	-1	-2.8	26	0.7	1
N#CC1=C(S)N=C(N)C(c2nc(-c3ccccc3)cs2)C12CCCC2 (configuration not stated)	-0.21	86*	-1.8	98*	0	0.1
CCC1Oc2ccc(C)cc2N(CC(=O)NCc2cccc(OC)c2)C1=O (configuration not stated)	-1.1	94*	0.64	14	0.9	0.1
COC(=O)c1cc2ccsc2n1CC(=O)NCC1CCCO1 (configuration not stated)	0.029	36	0.66	8	0.9	0.6
Cc1cc2nsnc2c(S(=O)(=O)NCC(=O)O)c1C	2	6	0.04	19	0.8	0.9
COc1ccc(Cc2noc(-c3ccc(OC)c(OC)c3)n2)cc1OC	-4	19	0.92	34	0.7	0.8
Cc1cc(C)cc(N(CC(=O)N2CCN(c3ccccc3)CC2)S(=O)(=O)c2c(C)noc2C)c1	-2.1	31	·	24	0.8	0.7
Clc1ccc(SCc2nc3ccccc3[nH]2)cc1	-4.5*	100*	-1.8	54*	0.5	0
CCOc1ccc(C2NC(=O)C(C#N)=C(S)N2c2ccc(C)cc2)cc1OC (configuration not stated)	0.05	-1	0.78	47	0.5	1
Cc1cc(C)n(CC(=O)n2c3ccccc3c3ccccc32)n1	-0.001	30	0.19	17	0.8	0.7
O=C(NCC1COc2ccccc2O1)Nc1ccccc1F (configuration not stated)	-2.7	96*	-0.76	85*	0.2	0
COc1cccc(OCc2nc3ncc(Br)cc3[nH]2)c1	-1.4	54*	0.28	35	0.6	0.5
COC(=O)c1ccccc1NC(=O)c1cc(C2CC2)on1	-1	-11	·	-87	1.9	1.1
Cc1cccc(NC(=O)c2cc(S(=O)(=O)NCc3ccco3)ccc2F)c1C	-0.25	20	0.24	13	0.9	0.8
Cc1ccc(S(=O)(=O)N(CC(=O)N2CCC(C)CC2)Cc2ccccc2F)cc1	-2.5	84*	-1.2	79*	0.2	0.2
O=C(COc1ccccc1)NCCSCc1ccco1	0.63	85*	0.91	63*	0.4	0.1
CCOP(=O)(OCC)c1nc(-c2cccc3ccccc23)oc1NCc1ccccc1	-1.1	30	-0.95	37	0.6	0.7
CCCc1nnc(N2C(=O)c3cccc4cccc(c34)C2=O)s1	0.37	-8	-0.14	-203	3*	1.1
SMILES	Cav32 inh	CYP2C19 inhib	PTK2B oligo ant	CYP2C9 inhib	CYP2C9 activ	CYP2C19 activ
COc1ccc(S(=O)(=O)NCCC(C)C)cc1C	-0.48	85*	-1.5	-87	1.9	0.2
N#Cc1ccccc1OCCN1C(=O)c2ccccc2C1=O	0.24	82*	-0.07	60*	0.4	0.2
Cc1cccc2c1NC(C)CC2C (configuration not stated)	0.97	1	0.3	6	0.9	1
COc1cc(Cl)c(S(=O)(=O)N2CCOCC2)cc1Cl	-0.16	29	-0.24	-170	2.7*	0.7
Cc1cc(C)cc(-n2ccnc2SCC(=O)Nc2nccs2)c1	0.043	33	-0.25	32	0.7	0.7
N#Cc1cn(CC(=O)NCc2cccnc2)c2ccccc12	0.36	80*	0.16	63*	0.4	0.2
Cc1cc(NC(=O)CSc2nc(C(C)C)nc3sc(C)c(C)c23)no1	0.42	18	0.13	54*	0.5	0.8
O=C(Cn1ncnn1)OCc1ccccc1Cl	-0.047	5	-0.43	-18	1.2	0.9
CCOC(=O)c1ccc(NC(=O)COc2ccc(S(=O)(=O)N3CCCC3)cc2)cc1	0.3	7	-0.86	25	0.7	0.9
Clc1cccc(CSc2nnc(-c3sccc3-n3cccc3)o2)c1	-2.5	34	-3.2*	-9	1.1	0.7
O=C(COC(=O)C1(c2ccccc2F)CCCC1)NC1CCS(=O)(=O)C1 (configuration not stated)	0.34	12	-0.66	5	1	0.9
CCC(=O)NC(C)C(c1cccs1)N1CCOCC1 (configuration not stated)	0.14	·	-0.71	·	·	·
CSc1nc2c(c(-c3ccccc3)c1C#N)CCC2	-0.81	·	0.32	·	·	·
CCCCOn1c(C)c(C(=O)OCC)c2c3no[n+]([O-])c3ccc21	-0.054	45	0	62*	0.4	0.6
COCCn1c(SCC(=O)c2ccc3c(c2)OCCO3)nnc1-c1ccoc1C	0.83	22	-0.34	45	0.6	0.8
O=C(c1ccc(Br)s1)N1CCN(c2ncccn2)CC1	-0.66	98*	0.55	80*	0.2	0
CSc1nc(Sc2ccc(Cl)cc2)c2ccccc2n1	·	46	2	39	0.6	0.5
O=C(CSc1ncnc2ccccc12)Nc1ccc(N2CCOCC2)cc1	0.13	-16	·	0	1	1.2
CCOC(=O)c1ccccc1Oc1c(F)c(F)nc(NCCO)c1F	-2.2	62*	0.02	51*	0.5	0.4
Cc1ccc(C(=O)Nc2ncc3c(Cl)cccc3n2)cc1	-0.21	34	-0.08	26	0.7	0.7
O=C(Cc1nc(-c2ccc([N+](=O)[O-])cc2)cs1)Nc1ccccc1	-1.9	30	-0.08	62*	0.4	0.7
CC1CCCCN1c1nnc(NC(=O)c2cc(-c3ccc(Br)cc3)on2)s1 (configuration not stated)	-4.2	16	·	62*	0.4	0.8
O=C(O)C1C(c2ccccc2)C(C(=O)Oc2ccc(O)cc2)C1c1ccccc1 (configuration not stated)	0.3	11	-0.11	80*	0.2	0.9
CCOCCCNC(=O)Cn1cc2c(n1)CCCCC2	0.43	35	·	1	1	0.6
c1ccc(CNc2ccc3c(c2)ncn3C2CCCCC2)nc1	-0.08	8	-1	13	0.9	0.9
